Test results reported in the supplement of paper PMC8728848.
The full list was thinned out, with the strongest signals kept by preference.

How the values were obtained:
Test in all cases: glycan array binding signal (z-score within array); higher = stronger binding
Settings in all cases: glycan notation: IUPAC condensed, linker removed
Fuc(a1-2)Gal = molecular target: Fuc(a1-2)Gal
Method in brief: (§1)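 Arrays were curated from the Consortium for Functional Glycomics database, 3228 in total, and kept only where the protein sequence was available. Binding is expressed as a within-array Z-score. This score was averaged across arrays of the same protein sequence at different concentrations or buffers and across linkers, and negative values can be read as non-binding.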

[1] = molecular target: Fuc(a1-2)Gal(b1-3)GalNAc(a1-3)[Fuc(a1-2)]Gal(b1-4)GlcNAc
Method in brief: as §1

[2] = molecular target: Fuc(a1-2)Gal(b1-4)GlcNAc6S
Method in brief: as §1

[3] = molecular target: Fuc(a1-2)Gal3S(b1-4)GlcNAc
Method in brief: as §1

Fuc(a1-2)Gal6S(b1-4)Glc = molecular target: Fuc(a1-2)Gal6S(b1-4)Glc
Method in brief: as §1

[4] = molecular target: Fuc(a1-2)[Gal(a1-3)]Gal(b1-3)GlcNAc(b1-2)Man(a1-3)[Fuc(a1-2)[Gal(a1-3)]Gal(b1-3)GlcNAc(b1-2)Man(a1-6)]Man(b1-4)GlcNAc(b1-4)[Fuc(a1-6)]GlcNAc
Method in brief: as §1

[5] = molecular target: Fuc(a1-2)[GalNAc(a1-3)]Gal
Method in brief: as §1

[6] = molecular target: Fuc(a1-2)[GalNAc(a1-3)]Gal(b1-3)GlcNAc
Method in brief: as §1

[7] = molecular target: Fuc(a1-2)[GalNAc(b1-3)]Gal
Method in brief: as §1

Gal(a1-3)Gal(b1-3)GlcNAc = molecular target: Gal(a1-3)Gal(b1-3)GlcNAc
Method in brief: as §1

[8] = molecular target: Gal(a1-3)Gal(b1-3)GlcNAc(b1-3)GalNAc
Method in brief: as §1

[9] = molecular target: Gal(a1-3)Gal(b1-4)GlcNAc(b1-3)GalNAc
Method in brief: as §1

[10] = molecular target: Gal(a1-4)Gal(b1-4)GlcNAc(b1-3)Gal(b1-4)Glc
Method in brief: as §1

[11] = molecular target: Gal(b1-3)GlcNAc(a1-3)Gal(b1-4)GlcNAc
Method in brief: as §1

[12] = molecular target: Gal(b1-3)GlcNAc(b1-2)Man(a1-3)[Gal(b1-3)GlcNAc(b1-2)Man(a1-6)]Man(b1-4)GlcNAc(b1-4)GlcNAc
Method in brief: as §1

[13] = molecular target: Gal(b1-3)GlcNAc(b1-2)Man(a1-3)[Gal(b1-3)GlcNAc(b1-2)Man(a1-6)]Man(b1-4)GlcNAc(b1-4)[Fuc(a1-6)]GlcNAc
Method in brief: as §1

[14] = molecular target: Gal(b1-3)GlcNAc(b1-2)Man(a1-3)[GlcNAc(b1-4)][Gal(b1-3)GlcNAc(b1-2)Man(a1-6)]Man(b1-4)GlcNAc(b1-4)GlcNAc
Method in brief: as §1

[15] = molecular target: Gal(b1-3)GlcNAc(b1-2)[Gal(b1-3)GlcNAc(b1-6)]Man(a1-6)[Gal(b1-3)GlcNAc(b1-2)Man(a1-3)]Man(b1-4)GlcNAc(b1-4)GlcNAc
Method in brief: as §1

[16] = molecular target: Gal(b1-3)GlcNAc(b1-6)[Gal(b1-3)]GalNAc
Method in brief: as §1

[17] = molecular target: Gal(b1-4)GlcNAc(b1-2)[Gal(b1-4)GlcNAc(b1-4)]Man(a1-3)[Gal(b1-4)GlcNAc(b1-2)Man(a1-6)]Man(b1-4)GlcNAc(b1-4)GlcNAc
Method in brief: as §1

[18] = molecular target: Gal(b1-4)GlcNAc(b1-2)[Gal(b1-4)GlcNAc(b1-6)]Man(a1-6)[GlcNAc(b1-4)][Gal(b1-4)GlcNAc(b1-2)Man(a1-3)]Man(b1-4)GlcNAc(b1-4)GlcNAc
Method in brief: as §1

[19] = molecular target: Gal(b1-4)GlcNAc(b1-3)Gal(b1-4)GlcNAc
Method in brief: as §1

[20] = molecular target: Gal(b1-4)GlcNAc(b1-3)Gal(b1-4)GlcNAc(b1-2)Man(a1-3)[Gal(b1-4)GlcNAc(b1-3)Gal(b1-4)GlcNAc(b1-2)Man(a1-6)]Man(b1-4)GlcNAc(b1-4)GlcNAc
Method in brief: as §1

[21] = molecular target: Gal(b1-4)GlcNAc(b1-3)Gal(b1-4)GlcNAc(b1-2)[Gal(b1-4)GlcNAc(b1-3)Gal(b1-4)GlcNAc(b1-6)]Man(a1-6)[Gal(b1-4)GlcNAc(b1-3)Gal(b1-4)GlcNAc(b1-2)Man(a1-3)]Man(b1-4)GlcNAc(b1-4)GlcNAc
Method in brief: as §1

[22] = molecular target: Gal(b1-4)GlcNAc(b1-3)Gal(b1-4)GlcNAc(b1-3)Gal(b1-4)GlcNAc(b1-2)Man(a1-3)[Gal(b1-4)GlcNAc(b1-3)Gal(b1-4)GlcNAc(b1-3)Gal(b1-4)GlcNAc(b1-2)Man(a1-6)]Man(b1-4)GlcNAc(b1-4)[Fuc(a1-6)]GlcNAc
Method in brief: as §1

[23] = molecular target: Gal3S(b1-3)[Fuc(a1-4)]GlcNAc
Method in brief: as §1

Gal3S(b1-4)Glc = molecular target: Gal3S(b1-4)Glc
Method in brief: as §1

GalNAc(b1-4)GlcNAc6S = molecular target: GalNAc(b1-4)GlcNAc6S
Method in brief: as §1

[24] = molecular target: GlcA3S(b1-3)Gal(b1-4)GlcNAc(b1-3)Gal(b1-4)Glc
Method in brief: as §1

[25] = molecular target: GlcNAc(a1-4)Gal(b1-4)GlcNAc(b1-3)Gal(b1-4)GlcNAc(b1-3)Gal(b1-4)GlcNAc
Method in brief: as §1

B1: Si Bti9 1b-HA (Solanum lycopersicum) (protein)
chain: MFESRPRSVLSLGVFVILVYLSSVPLPVNSQCNRGCDLALASFYVWRGSNLTLISEMFSTSIADIVSYNNRDNIPNQDSVIAGTRINIPFRCDCLNDGEVLGHAFPYRVKSGDTYDLVARNYSDLTTAQWMMKFNSYPENNIPNTVNLSVVVNCSCGNSDVSKDFGLFVTYPVRAEDNLTSVASAANVSEDIIRRYNPAAVSILDIGQGIIYIPGRDRNGNFPPLPTSTDGLSGGAKAPLFFNPAFLYKVVELKLAGRSRTSGYPYDVPDYAGYPYDVPDYALEVLFQ
glycan array binding signal (z-score) (Fuc(a1-2)Gal): -0.051
glycan array binding signal (z-score) [1]: 0.182
glycan array binding signal (z-score) [2]: -0.271
glycan array binding signal (z-score) [3]: -0.035
glycan array binding signal (z-score) (Fuc(a1-2)Gal6S(b1-4)Glc): -0.028
glycan array binding signal (z-score) [4]: 2.04
glycan array binding signal (z-score) [5]: -0.349
glycan array binding signal (z-score) [6]: -0.146
glycan array binding signal (z-score) [7]: -0.405
glycan array binding signal (z-score) (Gal(a1-3)Gal(b1-3)GlcNAc): 9.57
glycan array binding signal (z-score) [8]: 0.207
glycan array binding signal (z-score) [9]: -0.182
glycan array binding signal (z-score) [10]: -0.274
glycan array binding signal (z-score) [11]: -0.16
glycan array binding signal (z-score) [12]: 3.24
glycan array binding signal (z-score) [13]: 1.03
glycan array binding signal (z-score) [14]: 3.72
glycan array binding signal (z-score) [15]: 2.51
glycan array binding signal (z-score) [16]: -0.205
glycan array binding signal (z-score) [17]: -0.324
glycan array binding signal (z-score) [18]: -0.363
glycan array binding signal (z-score) [19]: -0.346
glycan array binding signal (z-score) [20]: 3.44
glycan array binding signal (z-score) [21]: 2.69
glycan array binding signal (z-score) [22]: 0.042
glycan array binding signal (z-score) [23]: -0.237
glycan array binding signal (z-score) (Gal3S(b1-4)Glc): 2.57
glycan array binding signal (z-score) (GalNAc(b1-4)GlcNAc6S): -0.204
glycan array binding signal (z-score) [24]: -0.157
glycan array binding signal (z-score) [25]: -0.231
